The panel holds about 83,000 compounds, 20% with a hit somewhere; the sample as a whole holds those more often.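 Compound tested at a single concentration for 48 hours in 96-well plates; a percent growth value below 10 was scored as active.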 Values without a mark were called inactive. Active and inactive are the calls of the source.
system: MCF7 breast; assay: NCI-60 one-dose screen, 48 h (100 = growth as untreated, 0 = no growth, -100 = all killed); settings: 10 µM unless noted

| Structure (SMILES) | growth |
| --- | --- |
| COC(=O)c1c2c(c(C)[n+]([O-])c1C)C(=O)C(NCc1ccc(Cl)cc1)=CC2=O | 35.9% |
| C=C1C(=O)O[C@H]2[C@H]1CC/C(COC(=O)CCSCCC(=O)OC/C1=C/CC[C@@]3(C)O[C@H]3[C@H]3OC(=O)C(=C)[C@@H]3CC1)=C\CC[C@@]1(C)O[C@@H]21 | 9.43% (active) |
| Cc1c(-n2nnc(-c3nc4ccccc4s3)c2N)c(=O)n(-c2ccccc2)n1C | 90.6% |
| O=C(c1cc2ccccc2o1)c1nn(-c2ccccc2)/c(=N/N=Cc2cn(-c3ccccc3)nc2-c2cc3ccccc3oc2=O)s1 | 83.1% |
| C=CCn1c(SCC(=O)NCc2cc(C)c(O)c(C)c2)nc2ccc(Cl)cc2c1=O | 91.3% |
| CNC(=O)c1c(NC(=O)c2ccc(C(F)(F)F)cc2)sc2c1CCC(=O)C2 | 0.392% (active) |
| O=C(Nc1ccc(-c2nc(N3CCOCC3)c3cccn3n2)cc1)Nc1cccnc1 | 4.54% (active) |
| COc1ccc(/C(C)=C(/c2ccc(OCCCN(C)C)cc2)c2ccc(OC(=O)Cc3ccccc3)cc2)cc1 | 25.4% |
| O=C(NCc1ccccc1)Nc1ccccc1CNc1nc(Nc2ccc(OCCN3CCCC3)cc2)ncc1Cl | 65.9% |
| CN1C(=O)/C(=C/c2ccc(C(=O)Nc3ncc(Cc4ccc(Cl)cc4)s3)cc2)SC1=S | 55.5% |
| CCN1C(=O)N(CC)C2C1NN=c1s/c(=C\c3cccc([N+](=O)[O-])c3)c(=O)n12 (configuration not stated) | 17.1% |
| CCN(CC)CCOc1ccc(C(=C(C)c2ccc(Cl)cc2)c2ccc(OCCN(CC)CC)cc2)cc1 | -76.5% (active) |

— PubChem BioAssay (NCI)
